# Data taken from PubChem BioAssay (NCATS).
# Inconclusive results are not listed. Where a call stands in place of a potency, no number is given. Activity calls are given as the source filed them. Calls follow the shape of the dose curve; as a rule, active = well fitted curve in the direction sought with a large enough effect; inconclusive = small, poorly fitted or top-dose-only effect, or another doubt; inactive = no such curve, though single readings can be large; an effect the other way counts as inactive or inconclusive.
# Experiments:
# [1] = Quantitative High-Throughput drug screen in 47 multiple myeloma cell lines against the NCATS MIPE library collection: Karpas25_ECACC cell viability assay (AID 1918968; also: nearly all actives have a fitted effect of over 35% in size); settings: Karpas25 myeloma viability, CellTiter-Glo ATP, 48 h; series mostly up to 45.8 µM
# Outline: (§1)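 qHTS of the MIPE 4.0 collection: 500 myeloma cells/well, 48 h drug exposure at 37C in 5% CO2, then CellTiter-Glo for 5 min at room temperature before luminescence reading.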
# [2] = Quantitative High-Throughput drug screen in 47 multiple myeloma cell lines against the NCATS MIPE library collection: KMS12PE_JCRB cell viability assay (AID 1918972); settings: KMS12PE myeloma viability, CellTiter-Glo ATP, 48 h; series mostly up to 45.8 µM; also: nearly all actives have a fitted effect of over 30% in size; also: potency is read from the fitted curve at half-maximal effect
# Outline: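 We plated 500 myeloma cells per well, pinned in MIPE 4.0 compounds, and incubated for 48 hours at 37C. ATP was then quantified with CellTiter-Glo, with DMSO and media-only wells defining 100% and 0%.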
# [3] = Quantitative High-Throughput drug screen in 47 multiple myeloma cell lines against the NCATS MIPE library collection: NCIH929_DSMZ cell viability assay (AID 1918978); settings: NCI-H929 myeloma viability, CellTiter-Glo ATP, 48 h; series mostly up to 45.8 µM; also: nearly all actives have a fitted effect of over 35% in size; also: potency is read from the fitted curve at half-maximal effect
# Outline: (§2)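 Plated at 500 cells per well, myeloma lines received MIPE 4.0 compounds by pin tool. Following 48 h culture at 37 °C, CellTiter-Glo luminescence gave viability relative to DMSO and media-only controls.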
# [4] = Quantitative High-Throughput drug screen in 47 multiple myeloma cell lines against the NCATS MIPE library collection: KMS27_JCRB cell viability assay (AID 1918970); settings: KMS27 myeloma cells, CellTiter-Glo ATP viability, 48 h; series mostly up to 45.8 µM; also: nearly all actives have a fitted effect of over 30% in size; also: potency is read from the fitted curve at half-maximal effect
# Outline: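 Luminescent ATP read-out (CellTiter-Glo, 5 min at room temperature) after 48 h compound exposure of 500 KMS27_JCRB cells per well; DMSO wells define full viability and media-only wells zero.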
# [5] = Quantitative High-Throughput drug screen in 47 multiple myeloma cell lines against the NCATS MIPE library collection: KMS20_JCRB cell viability assay (AID 1918973); settings: CellTiter-Glo ATP, 48 h; series mostly up to 45.8 µM; also: nearly all actives have a fitted effect of over 45% in size
# Outline: as §1
# [6] = Quantitative High-Throughput drug screen in 47 multiple myeloma cell lines against the NCATS MIPE library collection: KMS21BM_JCRB cell viability assay (AID 1918974); settings: ATP luminescence, 48 h; viability: at 45.8 µM (top of the series) unless noted
# Outline: as §1
# [7] = Quantitative High-Throughput drug screen in 47 multiple myeloma cell lines against the NCATS MIPE library collection: KMS26_JCRB cell viability assay (AID 1918975); settings: KMS26 myeloma cells viability, CellTiter-Glo ATP, 48 h; series mostly up to 45.8 µM; also: nearly all actives have a fitted effect of over 45% in size
# Outline: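 Relative luminescence from CellTiter-Glo served as the viability signal, referenced to DMSO-treated (100%) and cell-free medium (0%) controls. Treatment lasted 48 hours at 37C with 500 cells per well.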
# [8] = Quantitative High-Throughput drug screen in 47 multiple myeloma cell lines against the NCATS MIPE library collection: MOLP8_DSMZ cell viability assay (AID 1918977); settings: MOLP8 myeloma viability, CellTiter-Glo ATP luminescence, 48 h; series mostly up to 45.8 µM; also: nearly all actives have a fitted effect of over 45% in size
# Outline: as §2
SMILES,Potency [1],Potency [2],Potency [3],Potency [4],Potency [5],viability [6],Potency [7],Potency [8]
CNCc1ccc(-c2[nH]c3cc(F)cc4c3c2CCNC4=O)cc1,inactive,inactive,inactive,–,–,–,–,–
COc1ccccc1-c1cccc(-c2c(O)c3cc(C#N)c(Cl)cc3[nH]c2=O)c1,–,48.1 µM (active),–,42.9 µM (active),inactive,162% [at 92.2 µM] (active),inactive,inactive
COc1ccc2nc(S(=O)Cc3ncc(C)c(OC)c3C)[nH]c2c1 (stereo unspecified),inactive,–,10.5 µM (active),–,inactive,–,inactive,–
O=C1CCc2cc(OCCCCc3nnnn3C3CCCCC3)ccc2N1,–,inactive,–,inactive,–,–,inactive,–
